This is an account of results in PubChem BioAssay (EPA / NIEHS).

Where “and” joins values, the source holds several entries; their conditions need not be identical. Identical values can stand only once. Inconclusive results are not listed. Calls of active or inactive are those of the source. The calls were made as follows: active = hit-call score of the fitted dose curve at least 0.9, where 1 is the maximum; inconclusive = response in the unintended direction; inactive = score below 0.9.

Chain of Estrogen receptor beta (Homo sapiens) (Q92731 whole entry, looked up, the tested form may be a part): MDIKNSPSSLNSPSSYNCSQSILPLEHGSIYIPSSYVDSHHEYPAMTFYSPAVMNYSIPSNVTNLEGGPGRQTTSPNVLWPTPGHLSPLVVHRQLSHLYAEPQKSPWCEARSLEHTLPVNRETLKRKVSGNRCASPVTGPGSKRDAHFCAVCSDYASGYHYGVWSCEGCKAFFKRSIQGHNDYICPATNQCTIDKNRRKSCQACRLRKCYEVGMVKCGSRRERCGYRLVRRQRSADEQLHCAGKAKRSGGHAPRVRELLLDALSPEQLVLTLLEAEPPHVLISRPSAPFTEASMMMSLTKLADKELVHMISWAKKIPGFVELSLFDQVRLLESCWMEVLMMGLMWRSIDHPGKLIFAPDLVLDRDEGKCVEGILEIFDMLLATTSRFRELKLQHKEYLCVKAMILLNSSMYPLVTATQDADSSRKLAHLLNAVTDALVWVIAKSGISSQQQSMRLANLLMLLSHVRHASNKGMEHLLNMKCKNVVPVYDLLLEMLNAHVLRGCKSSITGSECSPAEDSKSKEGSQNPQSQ
Chain of GAL4 Transcription Factor (Internal Marker), GAL4 (gene 855828) (P04386 whole entry, looked up, the tested form may be a part): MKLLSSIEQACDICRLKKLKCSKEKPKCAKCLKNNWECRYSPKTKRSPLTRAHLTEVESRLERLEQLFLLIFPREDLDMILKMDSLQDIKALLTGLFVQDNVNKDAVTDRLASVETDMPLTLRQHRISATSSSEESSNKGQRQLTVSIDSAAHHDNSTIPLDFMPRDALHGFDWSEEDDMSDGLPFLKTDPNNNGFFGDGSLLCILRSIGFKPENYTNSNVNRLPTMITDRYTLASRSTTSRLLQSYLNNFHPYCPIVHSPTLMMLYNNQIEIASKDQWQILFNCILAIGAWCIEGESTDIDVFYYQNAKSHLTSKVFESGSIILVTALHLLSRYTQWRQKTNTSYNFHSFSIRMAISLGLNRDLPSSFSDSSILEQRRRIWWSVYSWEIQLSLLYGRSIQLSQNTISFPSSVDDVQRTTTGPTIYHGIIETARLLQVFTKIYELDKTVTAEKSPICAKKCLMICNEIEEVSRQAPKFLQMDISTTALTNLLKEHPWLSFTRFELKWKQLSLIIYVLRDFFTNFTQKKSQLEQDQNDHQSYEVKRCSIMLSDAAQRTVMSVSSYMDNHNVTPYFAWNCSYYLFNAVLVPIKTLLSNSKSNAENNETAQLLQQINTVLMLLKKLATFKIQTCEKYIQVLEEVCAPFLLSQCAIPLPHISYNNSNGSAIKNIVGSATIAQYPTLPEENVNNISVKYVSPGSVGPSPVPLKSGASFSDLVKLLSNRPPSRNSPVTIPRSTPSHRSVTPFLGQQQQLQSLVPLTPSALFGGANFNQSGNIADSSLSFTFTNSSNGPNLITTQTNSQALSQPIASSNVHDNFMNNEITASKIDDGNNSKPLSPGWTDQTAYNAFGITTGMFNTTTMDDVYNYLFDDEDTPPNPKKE
Chain of zebrafish Estrogen Receptor (ER1), esr1 (gene 259252) (P57717 whole entry, looked up, the tested form may be a part): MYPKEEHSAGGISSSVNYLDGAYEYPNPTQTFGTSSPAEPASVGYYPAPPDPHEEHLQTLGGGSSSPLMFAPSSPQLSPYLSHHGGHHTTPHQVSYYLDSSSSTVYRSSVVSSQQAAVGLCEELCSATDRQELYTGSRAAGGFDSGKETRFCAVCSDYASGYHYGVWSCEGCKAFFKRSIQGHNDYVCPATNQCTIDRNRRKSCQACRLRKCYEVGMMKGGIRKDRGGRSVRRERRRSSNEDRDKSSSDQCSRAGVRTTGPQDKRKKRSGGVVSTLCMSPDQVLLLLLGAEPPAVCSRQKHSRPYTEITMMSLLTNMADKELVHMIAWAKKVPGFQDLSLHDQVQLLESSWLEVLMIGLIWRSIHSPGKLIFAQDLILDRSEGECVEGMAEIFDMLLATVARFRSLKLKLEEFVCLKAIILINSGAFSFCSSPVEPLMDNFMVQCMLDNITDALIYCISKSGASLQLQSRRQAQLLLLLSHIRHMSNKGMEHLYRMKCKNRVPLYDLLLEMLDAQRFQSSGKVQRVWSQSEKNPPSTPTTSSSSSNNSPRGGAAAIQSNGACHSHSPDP
Chain of chicken Estrogen Receptor (ERa), ESR1 (gene 396099) (P06212 whole entry, looked up, the tested form may be a part): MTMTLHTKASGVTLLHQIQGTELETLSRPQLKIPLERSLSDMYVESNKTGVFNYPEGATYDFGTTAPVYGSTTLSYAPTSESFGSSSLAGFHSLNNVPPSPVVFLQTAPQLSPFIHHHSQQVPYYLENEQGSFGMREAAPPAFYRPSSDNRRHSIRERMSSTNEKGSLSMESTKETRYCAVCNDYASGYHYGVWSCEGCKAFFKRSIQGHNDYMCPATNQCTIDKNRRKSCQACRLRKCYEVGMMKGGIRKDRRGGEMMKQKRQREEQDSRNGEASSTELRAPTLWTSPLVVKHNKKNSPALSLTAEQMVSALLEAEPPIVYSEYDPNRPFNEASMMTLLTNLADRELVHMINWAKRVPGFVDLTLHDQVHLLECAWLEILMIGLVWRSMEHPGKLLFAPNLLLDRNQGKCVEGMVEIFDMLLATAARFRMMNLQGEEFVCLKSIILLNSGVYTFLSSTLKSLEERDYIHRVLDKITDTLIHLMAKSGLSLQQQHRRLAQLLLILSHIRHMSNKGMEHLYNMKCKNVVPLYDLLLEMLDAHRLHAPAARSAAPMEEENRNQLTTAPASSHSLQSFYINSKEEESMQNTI

Test system in the first assay: not listed separately
The assay is described as follows: ATG_M_06_XSP2: Attagene TRANS-FACTORIAL Multi-Species (XSP2) HepG2 Assay for M06 Transcription Factor (Internal Marker) (AID 2283811).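 Also: internal background marker reporter mRNA measured by RT-PCR and capillary electrophoresis; hits are increases in signal above the DMSO baseline.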 The essentials:
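Readout: fluorescent reporter-mRNA peaks by capillary electrophoresis after RT-PCR and HpaI digest, scored upward relative to DMSO. Transfected HepG2, 24 h chemical exposure, with 3 nM 6-alpha-fluorotestosterone and 1.5 nM norgestrel added.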
On to `O=S(=O)(c1ccc(O)cc1)c1ccc(O)cc1`, for which the molecule was called inactive.

In the case of `O=P(Oc1ccccc1)(Oc1ccccc1)Oc1ccccc1`, the molecule was classed as inactive.

As for `CCCCc1ccc(O)cc1`, the result was inactive.

In the case of `CC(C)(C)c1ccc(O)cc1`, the molecule was called inactive.

As to `c1ccc2c(c1)Nc1ccccc1S2`, the molecule was called inactive.

The next assay deals with turtle Estrogen Receptor (ERa), gene 101933533. The assay is described as follows: ATG_trERa_XSP2: Attagene TRANS-FACTORIAL Multi-Species (XSP2) HepG2 Assay for turtle Estrogen Receptor (ERa) (AID 2283812).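 Also: actives raise reporter signal above DMSO so AC50 reflects agonist activity.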 The method in brief: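 Readout is reporter mRNA quantified by RT-PCR with capillary electrophoresis after 24 h compound exposure, increase relative to DMSO. Uses transiently transfected human HepG2 liver cells carrying a chimeric turtle ERa-Gal4 receptor driving GAL4-UAS reporters.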
What is called AC50 is the concentration at which the activity in the assay is half-maximal. In the case of `O=S(=O)(c1ccc(O)cc1)c1ccc(O)cc1`, the AC50 was 2.98 µM (active) and 2.14 µM (active).

In the case of `CCC(C)(C)c1ccc(O)cc1`, the half-maximal activity concentration (AC50) is 4.29 µM (active) and 1.92 µM (active).

For `CCCCc1ccc(O)cc1`, the AC50 was 2.42 µM (active) and 3.02 µM (active).

For `CC(C)(C)c1ccc(O)cc1`, the AC50 is 6.07 µM (active) and 4.64 µM (active).

Turning to `c1ccc2c(c1)Nc1ccccc1S2`, the half-maximal activity concentration (AC50) is 10.7 µM (active) and 6.48 µM (active).

Another assay addresses Estrogen receptor beta (Homo sapiens) (UniProt Q92731). The assay is described as follows: ATG_hERb_XSP2: Attagene TRANS-FACTORIAL Multi-Species (XSP2) HepG2 Assay for human Estrogen Receptor (ERb) (AID 2283813).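 Also: actives raise reporter mRNA above DMSO so AC50 reflects agonist induction.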 The method in brief:
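Transient TRANS reporter system in HepG2: after 24 h of chemical, RNA is reverse-transcribed, reporter cDNA amplified, FAM-labelled and sized by capillary electrophoresis. Induction of the human ERb-Gal4 reporter is measured relative to DMSO.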
As for `O=S(=O)(c1ccc(O)cc1)c1ccc(O)cc1`, the half-maximal activity concentration (AC50) was 1.66 µM (active) and 1.76 µM (active).

On to `CCC(C)(C)c1ccc(O)cc1`, for which the half-maximal activity concentration (AC50) was 44.4 µM (active) and 3.05 µM (active).

Consider `CCCCc1ccc(O)cc1`, for which the half-maximal activity concentration (AC50) is 2.45 µM (active) and 2.3 µM (active).

Regarding `c1ccc2c(c1)Nc1ccccc1S2`, the half-maximal activity concentration (AC50) is 27.2 µM (active) and 5.66 µM (active).

Another assay deals with GAL4 Transcription Factor (Internal Marker), GAL4 (gene 855828) (UniProt P04386). The assay is described as follows: ATG_GAL4_XSP2: Attagene TRANS-FACTORIAL Multi-Species (XSP2) HepG2 Assay for GAL4 Transcription Factor (Internal Marker) (AID 2283814).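 Also: GAL4 reporter mRNA background control in MRTU transfected cells not a receptor target.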 The essentials:
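Background-control readout: gain-of-signal fitted against DMSO. After 24 h exposure of transfected HepG2 (MRTU, GAL4-UAS reporters; 3 nM 6-alpha-fluorotestosterone, 1.5 nM norgestrel present), transcripts quantified by RT-PCR and capillary electrophoresis fluorescence.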
On to `O=P(Oc1ccccc1)(Oc1ccccc1)Oc1ccccc1`, for which the result was inactive.

With `CCC(C)(C)c1ccc(O)cc1`, the molecule was called inactive.

Regarding `c1ccc2c(c1)Nc1ccccc1S2`, the molecule was classed as inactive.

A further assay concerns the target zebrafish Estrogen Receptor (ER1), esr1 (gene 259252) (UniProt P57717). The assay is described as follows: ATG_zfER1_XSP2: Attagene TRANS-FACTORIAL Multi-Species (XSP2) HepG2 Assay for zebrafish Estrogen Receptor (ER1) (AID 2283816). The method in brief:
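After 24 h compound exposure, RNA from transfected HepG2 cells was reverse-transcribed and reporter transcripts resolved by capillary electrophoresis. The TRANS format reads exogenous zebrafish ER1-Gal4 chimera activity on GAL4-UAS elements; gain of signal against DMSO.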
Regarding `O=S(=O)(c1ccc(O)cc1)c1ccc(O)cc1`, the AC50 was 41.8 µM (active) and 17.2 µM (active).

Take `O=P(Oc1ccccc1)(Oc1ccccc1)Oc1ccccc1`: the molecule was called inactive.

As to `CCC(C)(C)c1ccc(O)cc1`, the AC50 is 34.1 µM (active) and 7.34 µM (active).

As to `CCCCc1ccc(O)cc1`, the AC50 was 69.6 µM (active) and 7.15 µM (active).

On to `CC(C)(C)c1ccc(O)cc1`, for which the AC50 was 170 µM (active) and 51.1 µM (active).

On to `c1ccc2c(c1)Nc1ccccc1S2`, for which the molecule was called inactive.

The target of a further assay is chicken Estrogen Receptor (ERa), ESR1 (gene 396099) (UniProt P06212). The assay is described as follows: ATG_chERa_XSP2: Attagene TRANS-FACTORIAL Multi-Species (XSP2) HepG2 Assay for chicken Estrogen Receptor (ERa) (AID 2283817).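 Also: actives raise reporter signal above DMSO so AC50 reflects ER activation.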 The essentials:
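Readout: fluorescent reporter-transcript fragments resolved by capillary electrophoresis after RT-PCR and HpaI cut. Chicken ERa-Gal4 fusion in transiently transfected HepG2, dosed for 24 h; activity taken as increase over DMSO baseline.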
In the case of `O=S(=O)(c1ccc(O)cc1)c1ccc(O)cc1`, the concentration at half-maximal activity (AC50) was 2.24 µM (active) and 2.5 µM (active).

Regarding `O=P(Oc1ccccc1)(Oc1ccccc1)Oc1ccccc1`, the molecule was classed as inactive.

Regarding `CCC(C)(C)c1ccc(O)cc1`, the AC50 is 3.58 µM (active) and 2.33 µM (active).

In the case of `CCCCc1ccc(O)cc1`, the AC50 is 3.21 µM (active) and 1.79 µM (active).

As to `CC(C)(C)c1ccc(O)cc1`, the AC50 was 4.76 µM (active) and 6.06 µM (active).

As to `c1ccc2c(c1)Nc1ccccc1S2`, the AC50 was 11.3 µM (active) and 4.72 µM (active).
